From PubChem BioAssay (NCI)
About 79,000 compounds went through this panel and 15% of them were active in at least one assay; those are over-represented in the sample as a whole. Activity calls are given as the source filed them. Cut-off read from the data, not from the text of the source: active = growth inhibition above about 70%; inactive = the rest.

Experiments:
[1] = NCI Yeast Anticancer Drug Screen. Data for the rad50 strain (AID 155);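 note: 0% = growth of vehicle-only cultures of the same strain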; settings: S. cerevisiae rad50 strain growth inhibition; at 50.0 µM; active compounds read high
Procedure, shortened: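 Compounds were tested on a yeast strain with an engineered DNA damage repair alteration; the reported value is growth inhibition normalised to vehicle treatment.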

[2] = NCI Yeast Anticancer Drug Screen. Data for the mec2-1 strain (AID 157); settings: S. cerevisiae mec2-1 strain, at 50.0 µM, active compounds read high
Procedure, shortened: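 Using mec2-1 yeast: add compound, measure growth, express inhibition versus vehicle-treated cultures.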

[3] = NCI Yeast Anticancer Drug Screen. Data for the sgs1 mgt1 strain (AID 161);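 note: 0% = growth of cultures given vehicle only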; settings: S. cerevisiae sgs1 mgt1 strain, at 50.0 µM, active compounds read high
Procedure, shortened: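 Yeast cells carrying a defined DNA-repair defect were exposed to test compounds. Growth inhibition was measured relative to vehicle-treated controls.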

[4] = NCI Yeast Anticancer Drug Screen. Data for the cln2 rad14 strain (AID 165);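 note: 0% = growth equal to vehicle treated cultures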; settings: S. cerevisiae cln2 rad14 strain, at 50.0 µM, active compounds read high
Procedure, shortened: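 Yeast strain cln2 rad14, bearing defects in cell cycle control and DNA repair, serves as the test system; values reflect growth inhibition compared with vehicle.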

[5] = NCI Yeast Anticancer Drug Screen. Data for the bub3 strain (AID 167); settings: S. cerevisiae bub3 mutant strain, at 50.0 µM, active compounds read high
Procedure, shortened: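 Growth of a checkpoint-deficient yeast mutant is measured after compound exposure. Values represent inhibition relative to vehicle.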

[6] = NCI Yeast Anticancer Drug Screen. Data for the mlh1 rad18 strain (AID 175); settings: S. cerevisiae mlh1 rad18 strain growth inhibition; at 50.0 µM; active compounds read high
Procedure, shortened: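 Steps: expose repair-defective yeast to compound; measure growth; express inhibition against vehicle-treated controls.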

Measured: growth inhibition

CCOc1c(OC)ccc(/C(C)=N\O)c1OCC
inactive: [1] -2.2% | [2] 0.65% | [3] 4.8% | [4] -1.7% | [5] 11.3% | [6] 10.1%

COc1cc(C)c2cc(C)cc(C)c2n1
inactive: [1] 3.4% | [2] 6.05% | [3] 1.65% | [4] -17.9% | [5] 3.9% | [6] 7.85%

CCCCc1ccc(Nc2nc(SC)c3[nH]cnc3n2)cc1
inactive: [1] 0.85% | [2] -17.6% | [3] 28.9% | [4] 16.1% | [5] 29.7% | [6] -37.7%

O=C(CCSCCC(=O)N/N=C/c1ccccc1F)N/N=C\c1ccccc1F
inactive: [1] 22.6% | [2] 10.7% | [3] 38.1% | [4] 27.4% | [5] 24.4% | [6] 21.8%

C=CCNC(=S)/N=C/c1c(O)c2ccccc2oc1=O
inactive: [1] -33.5% | [2] -29.6% | [3] -43% | [4] -33.6% | [5] -53% | [6] -46.9%

Cc1cn(CCCn2cnc3c(N)ncnc32)c(=O)[nH]c1=O
inactive: [1] -12.7% | [2] -31.6% | [3] -9.55% | [4] -6.6% | [5] -31.4% | [6] -2.9%

COc1ccc2nc3c(Cl)cccc3c(Cl)c2c1
inactive: [1] 28.4% | [2] 38.5% | [3] 3.4% | [4] 4.6% | [5] 7.35%
active: [6] 81.5%

O=C1Cc2c([nH]c3ccc(Cl)cc23)-c2ccccc2N1
inactive: [1] 5.55% | [2] 2.1% | [3] -50.9% | [4] 13.8% | [5] -7.9% | [6] 17.1%

COc1cccc(C2c3cc4c(cc3OC(N3CCCC3)C2C)OCO4)c1O (stereo not drawn)
inactive: [1] 13.6% | [2] -18.6% | [3] 3.3% | [4] -19.8% | [5] 12.3% | [6] -11.1%

O=C(NN1C(=O)C(Cl)C1c1ccccc1O)c1ccccc1O (stereo not drawn)
inactive: [1] -5.85% | [2] -26.5% | [3] -15.6% | [4] -15.1% | [5] -16.6% | [6] -29.4%

N#C/C(N)=C(\C#N)N=CN
inactive: [1] -5.5% | [2] 5.5% | [3] -7.1% | [4] 34% | [5] -22.3% | [6] -27.9%

COC(=O)c1cccnc1C#N
inactive: [1] 2.2% | [2] -0.95% | [3] 2.9% | [4] -5.95% | [5] 0.55% | [6] 0.4%

CCn1c2ccccc2n2c(=O)c3c(c(C#N)c12)CCCC3
inactive: [1] 4.6% | [2] 13.2% | [3] -30.1% | [4] -8.6% | [5] -33.9% | [6] -18.5%

O=C1/C=C2/C=CC=CN2C(=O)/C=C2/C=CC=CN12
inactive: [1] -1.6% | [2] -15.3% | [3] -15% | [4] 1.65% | [5] 0.95% | [6] -11.9%

CN(C)/C(N)=N\C(N)=Nc1cc2ccccc2c2ccccc12
inactive: [1] 1.3% | [2] -9.55% | [3] -0.2% | [4] -23.2% | [5] 2.25% | [6] -0.55%

COc1ccc(-c2cc(-c3ccccc3)n(-c3ccccc3)n2)cc1
inactive: [1] -0.9% | [2] 15.1% | [3] 7.2% | [4] -2.85% | [5] 0.8% | [6] -15.4%

C=C(C)CN(Cc1ccccc1)C1CCCCCCC1
inactive: [1] -7.55% | [2] -11.3% | [3] -14.8% | [4] -5.75% | [5] 1.35% | [6] -17.6%

c1ccc(C2OC(c3ccccc3)c3ccccc32)cc1 (stereo not drawn)
inactive: [1] 7.55% | [2] -6.8% | [3] 12.4% | [4] -2.05% | [5] 24.1% | [6] 12.2%

O=c1[nH]c2ccccc2c(=O)n2cccc12
inactive: [1] 10.4% | [2] 23.6% | [3] 7.8% | [4] -7.5% | [5] -5.75% | [6] 1.9%

CN=C(N)SCCCSC(N)=NC
inactive: [1] 17.6% | [2] 14% | [3] 28% | [4] 30.7% | [5] 15.6% | [6] 8.5%

COc1ccc(CCN2C(=O)C(=O)N(c3ccc(Cl)c(Cl)c3)C2=O)cc1OC
inactive: [1] 3.05% | [2] -0.25% | [3] 11.5% | [4] 14.3% | [5] -4.35% | [6] 13%

CNCc1ccccc1
inactive: [1] -1.25% | [2] -2.8% | [3] -21% | [4] -23% | [5] -19.8% | [6] -3.4%

CCN(CC)Cc1cc(Nc2cc(C)nc(/N=C(\N)Nc3cc(Cl)cc(Cl)c3)n2)ccc1O
inactive: [2] 69.2% | [4] 10.2% | [5] 7.95%
active: [1] 95.2% | [3] 97.2% | [6] 91.1%

CCCCCCCCCCCCCCCc1ccc([N+](=O)[O-])c(O)c1
inactive: [1] -2.25% | [2] 33.5% | [3] 7.1% | [4] -8.75% | [5] 51.7% | [6] 35.9%

O=C(/C=C(\C(=O)c1ccccc1)c1ccccc1)c1ccc(-c2ccccc2)cc1
inactive: [1] 8.2% | [2] -2.35% | [3] -3.15% | [4] -6.9% | [5] -3.45% | [6] -16.9%

CCOC(=O)c1[nH]c(C)cc1C
inactive: [1] 2.95% | [2] -15.9% | [3] -7.55% | [4] -18.2% | [5] -22.4% | [6] -0.9%

CCOc1ccccc1N
inactive: [1] 8.75% | [2] 16.2% | [3] -34% | [4] 9.5% | [5] -32% | [6] -20.1%

Oc1ccc(C2CCCC2)cc1
inactive: [1] -9.15% | [2] -30.1% | [3] -22.1% | [4] -14.7% | [5] -12.7% | [6] -17.4%

CO/N=C1\CC(NC(=O)CNC(=O)OC(C)(C)C)c2ccsc21 (stereo not drawn)
inactive: [1] 1.45% | [2] 5.9% | [3] 6.6% | [4] 4.3% | [5] -1.7% | [6] 28.4%

CC(=O)NCCSC(=O)CCCCCCCCC(=O)SCCNC(C)=O
inactive: [1] 11.8% | [2] -0.25% | [3] 27.2% | [4] 22.1% | [5] 6.55% | [6] 6.5%

C#CN1C(=O)c2c(c(-c3ccccc3)c(-c3ccc(Oc4ccc(-c5c(-c6ccccc6)c6c(c(-c7ccccc7)c5-c5ccccc5)C(=O)N(C#C)C6=O)cc4)cc3)c(-c3ccccc3)c2-c2ccccc2)C1=O
inactive: [1] 7.25% | [2] 10.1% | [3] 1.9% | [4] 10.3% | [5] 1.4% | [6] 15.2%

CS(=O)(=O)Nc1ccccc1-c1nc2ccccc2c(=O)o1
inactive: [1] 26.6% | [2] 30.7% | [3] 27.2% | [4] 14.3% | [5] 33.2% | [6] 27.7%

CCCN(CCC)S(=O)(=O)c1ccc(NC(=O)OC(CC)c2ccco2)cc1 (stereo not drawn)
inactive: [1] 27.8% | [2] -3.8% | [3] 8% | [4] 7.85% | [5] -5.5% | [6] 8.8%

CC(C)(O)C(F)(F)F
inactive: [1] 13.8% | [2] -5.85% | [3] 27.1% | [4] 12.2% | [5] -3.4% | [6] 25.5%

CCCCCCCCCCCCCCCC(C)O (stereo not drawn)
inactive: [1] -45.8% | [2] -35.8% | [3] -20.1% | [4] -35.6% | [5] -43.5% | [6] -34.8%

Cc1ccc(C2=CSc3ccccc3N2)cc1
inactive: [1] 24.8% | [2] 38% | [3] 45.6% | [4] -13.9% | [5] 62.5% | [6] 29.2%

CC(NC(=O)c1cnc2ccccc2n1)C(=O)O (stereo not drawn)
inactive: [1] -19.4% | [2] -24.4% | [3] -29.8% | [4] -16.4% | [5] 4.05% | [6] -24.8%

Nc1ccccc1S(=O)O
inactive: [1] -4% | [2] 8.55% | [3] 14.9% | [4] 7.7% | [5] -25.9% | [6] 13.1%
